PubChem BioAssay AID1159580 (chemical genetic matrix, 2015)
“And” between values parts separate entries of the source, which are not always exact repeats. Equal values may be shown once. About 2,000 (36%) of roughly 5,500 compounds were called active. Roughly 18% stayed inconclusive and do not appear here. Rule as the data show it: active = normalized growth mostly below about 0.91 (no sharp cut-off); inconclusive = no clear call, values can overlap the other calls; inactive = mostly above about 0.92. The list shows a part of the results.

Assay: chemical genetic growth profiling, strain panel (AID 1159580);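 also: tested at 20 µM; growth read once vehicle control cultures reached saturation at 30 °C; 1 = growth at the plate median or of vehicle wells; lower values mean less growth of the strain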
Conditions: S. cerevisiae deletion strains, growth OD

Measured: normalized growth

O=c1c(-c2ccc(O)cc2)coc2cc(O)ccc12
inactive: locus YAL013W, strain DEP1, hits give low values 0.964 | locus YAL021C, strain ccr4, hits give low values 0.996 | locus YAL026C, strain drs2, hits give low values 0.983 | locus YAL030W, strain snc1, hits give low values 0.989 | locus YAL040C, strain CLN3, hits give low values 1.01 | locus YBL061C, strain skt5, hits give low values 0.983 | locus YBR009C, strain hhf1, hits give low values 0.97 | locus YBR021W, strain FUR4, hits give low values 0.924 | locus YBR023C, strain chs3, hits give low values 0.978 | locus YBR171W, strain sec66, hits give low values 0.969 | locus YBR229C, strain ROT2, hits give low values 1.01 | locus YBR231C, strain swc5, hits give low values 0.986 | locus YBR279W, strain paf1, hits give low values 0.999 | locus YCL011C, strain gbp2, hits give low values 0.98 | locus YCL016C, strain dcc1, hits give low values 0.977 | locus YCL029C, strain bik1, hits give low values 0.983 | locus YCL061C, strain MRC1 (second series), hits give low values 1.01 | locus YCL061C, strain MRC1, hits give low values 0.975 | locus YCL069W, strain vba3, hits give low values 0.995 | locus YCR088W, strain abp1, hits give low values 0.987 | locus YDL005C, strain med2, hits give low values 0.976 | locus YDL035C, strain GPR1, hits give low values 1.01 | locus YDL040C, strain nat1, hits give low values 0.987 | locus YDL074C, strain BRE1, hits give low values 0.97 | locus YDL101C, strain DUN1, hits give low values 1.01 | locus YDL134C, strain PPH21, hits give low values 1 | locus YDL185W, strain tfp1, hits give low values 0.987 | locus YDL192W, strain arf1, hits give low values 1.01 | locus YDR001C, strain nth1, hits give low values 0.984 | locus YDR069C, strain doa4, hits give low values 0.985 | locus YDR101C, strain arx1, hits give low values 0.964 | locus YDR137W, strain rgp1, hits give low values 1 | locus YDR150W, strain NUM1, hits give low values 0.984 | locus YDR159W, strain sac3, hits give low values 0.974 | locus YDR162C, strain NBP2, hits give low values 1 | locus YDR195W, strain ref2 1.04 | locus YDR297W, strain sur2, hits give low values 0.978 | locus YDR318W, strain mcm21, hits give low values 0.99 | locus YDR334W, strain swr1, hits give low values 1 | locus YDR335W, strain msn5, hits give low values 0.992 | locus YDR363W, strain ESC2, hits give low values 1.01 | locus YDR388W, hits give low values 0.98 | locus YDR392W, strain spt3, hits give low values 0.849 | locus YDR502C, strain sam2, hits give low values 0.951 | locus YEL003W, strain gim4, hits give low values 0.989 | locus YEL037C, strain rad23, hits give low values 0.985 | locus YEL061C, strain CIN8 (second series), hits give low values 0.996 | locus YEL061C, strain CIN8, hits give low values 1.01 | locus YER002W, strain NOP16, hits give low values 0.992 | locus YER015W, strain faa2, hits give low values 0.993 | locus YER016W, strain bim1, hits give low values 0.982 | locus YER110C, hits give low values 0.974 | locus YER111C, strain swi4, hits give low values 0.98 | locus YER155C, strain BEM2 (second series), hits give low values 0.972 | locus YER155C, strain BEM2, hits give low values 0.992 | locus YER167W, strain BCK2, hits give low values 1 | locus YFR010W, strain ubp6, hits give low values 0.982 | locus YGL078C, strain dbp3, hits give low values 0.977 | locus YGL086W, strain mad1, hits give low values 0.969 | locus YGL167C, strain pmr1, hits give low values 0.981 | locus YGL173C, strain kem1, hits give low values 0.971 | locus YGL227W, strain vid30, hits give low values 0.984 | locus YGL240W, strain doc1, hits give low values 0.958 | locus YGL248W, strain PDE1, hits give low values 1.01 | locus YGL253W, strain hxk2, hits give low values 0.956 | locus YGR078C, strain PAC10, hits give low values 0.965 and 1.01 | locus YGR135W, strain pre9, hits give low values 0.957 | locus YGR229C, strain SMI1, hits give low values 0.974 | locus YGR252W, strain gcn5, hits give low values 0.825 | locus YHR013C, strain ard1, hits give low values 0.959 | locus YHR027C, strain rpn1, hits give low values 0.995 | locus YHR030C, strain SLT2, hits give low values 1.01 and 1.02 | locus YHR079C, strain IRE1 (second series), hits give low values 0.993 | locus YHR079C, strain IRE1, hits give low values 0.999 | locus YHR094C, strain hxt1, hits give low values 0.99 | locus YHR129C, strain ARP1, hits give low values 1.01 | locus YHR142W, strain chs7, hits give low values 0.943 | locus YHR200W, strain rpn10, hits give low values 0.979 | locus YIL066C, strain RNR3, hits give low values 1.02 | locus YIL073C, strain SPO22, hits give low values 0.951 | locus YIL125W, strain kgd1, hits give low values 0.988 | locus YIR030C, strain dcg1, hits give low values 0.978 | locus YJL092W, strain hpr5, hits give low values 0.981 | locus YJL095W, strain BCK1 (second series), hits give low values 0.98 | locus YJL095W, strain BCK1, hits give low values 0.977 and 1.03 | locus YJL115W, strain asf1, hits give low values 0.994 | locus YJL129C, strain trk1, hits give low values 0.969 | locus YJL134W, strain LCB3, hits give low values 1.01 | locus YJL154C, strain vps35, hits give low values 0.986 | locus YJL164C, strain tpk1, hits give low values 0.966 | locus YJL166W, strain qcr8, hits give low values 0.963 | locus YJL168C, strain set2, hits give low values 0.99 | locus YJL187C, strain SWE1 (second series), hits give low values 0.987 | locus YJL187C, strain SWE1, hits give low values 0.984 | locus YJR043C, strain POL32, hits give low values 0.994 | locus YJR066W, strain TOR1, hits give low values 0.989 | locus YKL009W, strain mrt4, hits give low values 0.951 | locus YKL068W, hits give low values 1 | locus YKL085W, strain MDH1 (second series), hits give low values 1.01 | locus YKL085W, strain MDH1, hits give low values 1.01 | locus YKL160W, strain elf1, hits give low values 0.971 | locus YKR001C, strain vps1, hits give low values 0.963 | locus YKR026C, strain gcn3, hits give low values 0.976 | locus YKR091W, strain srl3, hits give low values 0.982 | locus YLL001W, strain dnm1, hits give low values 0.945 | locus YLL026W, hits give low values 0.976 | locus YLL041C, strain sdh2, hits give low values 0.986 | locus YLR027C, strain aat2, hits give low values 0.973 | locus YLR039C, strain RIC1, hits give low values 1.05 | locus YLR058C, strain SHM2, hits give low values 1 | locus YLR102C, strain apc9, hits give low values 0.998 | locus YLR113W, strain HOG1, hits give low values 0.933 | locus YLR221C, strain rsa3, hits give low values 0.953 | locus YLR258W, strain gsy2, hits give low values 0.978 | locus YLR262C, strain YPT6 (second series), hits give low values 0.969 | locus YLR262C, strain YPT6, hits give low values 1.09 | locus YLR268W, strain sec22, hits give low values 0.949 | locus YLR320W, strain mms22, hits give low values 0.939 | locus YLR330W, strain CHS5, hits give low values 1 | locus YLR342W, strain FKS1 (second series), hits give low values 0.997 | locus YLR342W, strain FKS1, hits give low values 0.987 | locus YLR357W, strain rsc2, hits give low values 0.941 | locus YLR370C, strain arc18, hits give low values 0.982 | locus YLR371W, strain rom2, hits give low values 0.985 | locus YLR384C, strain iki3, hits give low values 1 | locus YLR418C, strain cdc73, hits give low values 0.888 | locus YML016C, strain PPZ1, hits give low values 1.02 | locus YML032C, strain rad52, hits give low values 0.977 | locus YML120C, strain ndi1, hits give low values 0.991 | locus YML124C, strain tub3, hits give low values 0.98 | locus YMR058W, strain fet3, hits give low values 0.981 | locus YMR078C, strain ctf18, hits give low values 0.979 | locus YMR125W, strain sto1, hits give low values 0.99 | locus YMR129W, hits give low values 0.989 | locus YMR205C, strain PFK2, hits give low values 0.957 | locus YMR223W, strain ubp8, hits give low values 0.978 | locus YMR231W, strain pep5, hits give low values 0.992 | locus YMR307W, strain GAS1, hits give low values 0.951 and 1.01 | locus YNL067W, strain RPL9B, hits give low values 0.966 | locus YNL071W, strain lat1, hits give low values 0.979 | locus YNL128W, strain TEP1, hits give low values 1 | locus YNL153C, strain GIM3, hits give low values 0.982 and 1.04 | locus YNL175C, strain NOP13, hits give low values 0.994 | locus YNL183C, strain NPR1, hits give low values 0.993 | locus YNL197C, strain WHI3, hits give low values 0.979 | locus YNL209W, strain ssb2, hits give low values 0.99 | locus YNL224C, strain SQS1, hits give low values 1 | locus YNL233W, strain BNI4, hits give low values 0.966 | locus YNL248C, strain rpa49, hits give low values 0.97 | locus YNL250W, strain rad50, hits give low values 1.01 | locus YNL271C, strain bni1, hits give low values 0.985 | locus YNL298W, strain CLA4, hits give low values 0.997 | locus YNL307C, strain MCK1, hits give low values 0.97 | locus YNL322C, strain KRE1 (second series), hits give low values 0.966 | locus YNL322C, strain KRE1, hits give low values 1 | locus YNR049C, strain mso1, hits give low values 0.985 | locus YNR052C, strain pop2, hits give low values 0.988 | locus YOL006C, strain TOP1, hits give low values 0.931 | locus YOL012C, strain htz1 0.695 | locus YOL147C, strain pex11, hits give low values 0.982 | locus YOR001W, strain rrp6, hits give low values 1 | locus YOR061W, strain CKA2, hits give low values 1.02 | locus YOR069W, strain VPS5, hits give low values 1.01 | locus YOR070C, strain gyp1, hits give low values 0.982 | locus YOR080W, strain dia2, hits give low values 0.98 | locus YOR083W, strain WHI5 (second series), hits give low values 1.05 | locus YOR083W, strain WHI5, hits give low values 0.945 | locus YOR106W, strain vam3, hits give low values 0.954 | locus YOR136W, strain idh2, hits give low values 0.97 | locus YOR144C, strain elg1, hits give low values 0.985 | locus YOR184W, strain ser1, hits give low values 0.935 | locus YOR231W, strain MKK1, hits give low values 1.03 | locus YOR265W, strain rbl2, hits give low values 0.985 | locus YOR270C, strain vph1, hits give low values 0.913 | locus YOR290C, strain snf2, hits give low values 0.902 | locus YOR316C, strain cot1, hits give low values 0.986 | locus YPL051W, strain arl3, hits give low values 0.988 | locus YPL055C, strain LGE1, hits give low values 0.958 | locus YPL078C, strain atp4, hits give low values 0.956 | locus YPL106C, strain sse1, hits give low values 0.935 | locus YPL240C, strain hsp82, hits give low values 1 | locus YPL241C, strain CIN2, hits give low values 1 | locus YPL256C, strain CLN2, hits give low values 0.992 | locus YPR119W, strain clb2, hits give low values 0.984 | locus YPR141C, strain kar3, hits give low values 0.997 | locus YPR163C, strain tif3, hits give low values 0.982 | locus YPR167C, strain met16, hits give low values 0.984 | strain wtn01, hits give low values 0.953
